An excerpt weighted towards active compounds, which were near 2.8% of everything screened.
POLK inh = DNA polymerase kappa (human) inhibition; Q9UBT6; purified Pol kappa, fluorescent DNA synthesis assay, 10 min; Potency, µM (titrated, usually from 107 µM), for inactives: at the highest dose activity, negative = inhibition, hits mostly inhibitors; actives 0.53% (n = 400,000); AID 588579; also: potency is read from the fitted curve at half-maximal effect; % is scaled to controls: 0 for no effect and ±100 for the full control effect
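Pol kappa 10 nM + cpd, 15 min RT; start w/ substrate 50 nM final; fluorescence kinetic read, 0 and 10 min. Neg ctrl: buffer, no enzyme.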
PI5P4Ka inh = PI5P4K alpha (human) kinase inhibition | AID 652105 | P48426 | PI5P4Kalpha enzyme, ADP-Glo luminescence, 60 min; active compounds read low | actives 1.2% (n = 330,000) | max response, %; active = max response of -50% or lower; inconclusive = between -30% and -50%; inactive = -30% or higher; also: value at the top dose of about 77 µM; % is scaled to controls: 0 for no effect and ±100 for the full control effect
Target sequence (P48426 whole entry, looked up): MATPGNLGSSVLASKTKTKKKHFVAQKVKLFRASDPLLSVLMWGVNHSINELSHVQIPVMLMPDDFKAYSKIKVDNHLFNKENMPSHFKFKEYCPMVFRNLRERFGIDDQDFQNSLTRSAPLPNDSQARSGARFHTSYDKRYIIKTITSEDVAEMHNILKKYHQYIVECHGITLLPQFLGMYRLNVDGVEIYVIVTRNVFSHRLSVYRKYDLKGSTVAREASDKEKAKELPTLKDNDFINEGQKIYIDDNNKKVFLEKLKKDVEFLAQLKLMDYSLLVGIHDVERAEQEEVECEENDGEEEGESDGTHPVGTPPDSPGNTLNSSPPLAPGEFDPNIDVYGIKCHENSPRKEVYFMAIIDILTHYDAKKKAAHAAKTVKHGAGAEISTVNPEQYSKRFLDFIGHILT
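Controls without substrate or without enzyme flank wells where PI5P4Kalpha converts substrate using 5 microM ATP (final). Incubation lasts 60 minutes at room temperature; ADP formed is read by ADP-Glo luminescence.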
POLB inh = DNA polymerase beta (human) inhibition; P06746; Pol beta primer extension/strand displacement, fluorescence kinetic; Potency, µM (doses to about 114 µM), inactives show top-dose activity change, negative = inhibition, actives largely listed as inhibitors; actives 1.3% (n = 340,000); also: potency is read from the fitted curve at half-maximal effect; % is scaled to controls: 0 for no effect and ±100 for the full control effect
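Preincubation: enzyme (10 nM) with compound, 15 min, RT. Reaction: substrate added to 50 nM final. Reads: 0 and 10 min. Analysis: normalized, Hill fit.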
Pol iota inh = blocks human DNA polymerase iota activity. Q9UNA4. AID 588590. Potency, µM (top dose mostly 115 µM), inactives show at the highest dose activity, negative = inhibition, most hits filed as inhibitors. actives 1% (n = 390,000). Pol iota fluorescent replication assay, 10 min; also: potency is read from the fitted curve at half-maximal effect
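Pol iota at 10 nM preincubated 15 min with compounds at room temperature; reaction started with fluorescent substrate, 50 nM final. Fluorescence read kinetically at 0 and 10 min; buffer-only wells as negative control.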
FEN1 inhibitor = human FEN1 inhibition; P39748; Recombinant FEN1 flap cleavage, fluorescence, 15 min; Potency, µM (titrated, usually from 114 µM), without a hit: top-dose activity change, negative = inhibition, usual class: inhibitors; actives 0.35% (n = 390,000); AID 588795; also: potency is read from the fitted curve at half-maximal effect; % is scaled to controls: 0 for no effect and ±100 for the full control effect; nearly all actives have a fitted effect of over 65% in size
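FEN1 at 10 nM, compound pretreatment for 15 min (room temperature), 50 nM final substrate to initiate; endpoint reads at 0 and 15 min; DMSO-only plates used as vehicle background.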
Pol eta inh = DNA polymerase eta (human) inhibition; recombinant Pol eta, fluorescent DNA replication assay; Potency, µM (titrated, usually from 114 µM), without a hit: at the highest dose activity change, negative = inhibition, hits mostly inhibitors; actives 1.2% (n = 390,000); AID 588591; also: potency is read from the fitted curve at half-maximal effect; % is scaled to controls: 0 for no effect and ±100 for the full control effect
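Pol eta at 10 nM preincubated with compounds 15 min at room temperature; reaction started with fluorescent substrate (50 nM final) and read kinetically at 0 and 10 min.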
Numbers without * were called inactive; ? = inconclusive; · = no result shown; ! = repeats disagree; [ ] = dose if it differs, or a comment. Unless noted, calls follow the shape of the dose curve; as a rule, active = well fitted curve in the direction sought with a large enough effect; inconclusive = small, poorly fitted or top-dose-only effect, or another doubt; inactive = no such curve, though single readings can be large; an effect the other way counts as inactive or inconclusive.

SMILES | POLK inh | PI5P4Ka inh | POLB inh | Pol iota inh | FEN1 inhibitor | Pol eta inh
Cc1ccc(-c2nnc(Nc3ccc(O)cc3)c3ccccc23)cc1S(=O)(=O)NC(C)(C)CO | -23% | · | -19% | -16% | -18% | -20%
COc1ccc(NC(=O)c2c(NC(=O)C(F)(F)F)sc3c2CCCCC3)cc1 | -28% | · | ? | ? | -6% | -21%
CCCC[C@]12Cc3ccccc3C(O1)c1c(cc(-c3ccccc3)oc1=O)O2 | · | · | 3.5µM* | · | · | ·
Cn1nnnc1SCC(=O)NCc1ccco1 | -9% | · | 1% | 5% | -11% | -6%
O=C(O)c1cc(-c2ccco2)nc2ccccc12 | 28µM* | -28 | 18µM* | 13µM* | 40µM* | 7.1µM*
CCOc1ccc(CC(=O)Nc2c(C(=O)c3ccc(F)cc3)oc3ccc(Cl)cc23)cc1OCC | -4% | · | 0% | 25% | 20% | -21%
COC(=O)CCCC1=CC2=CC(=O)C(C)(OC(=O)c3cccs3)C(=O)C2=CN1Cc1ccccc1 (stereo unspecified) | -6% | -5 | ? | ? | 11% | -14%
CCOc1ccc(NC(=O)CSc2cn(CC(=O)N3CCCCCC3)c3ccccc23)cc1 | -2% | · | 0% | 2% | 8% | -1%
OCCNC(=S)Nc1ccc2nsnc2c1 | -6% | 6 | 1% | 20µM* | -7% | -17%
CCOC(=O)C1=C(C)Nc2nc(=S)[nH]n2C1c1ccc(Cl)cc1 (stereo unspecified) | -1% | -60* | -1% | -13% | -16% | 1%
COCCNc1ccc(-c2nc(-c3cccc(C)c3)no2)cc1[N+](=O)[O-] | -4% | · | -30% | -21% | 2% | 1%
CC(CNC(=O)C1CCN(C(=O)N2CCOc3ccc(Cl)cc32)CC1)c1ccccc1 (stereo unspecified) | -7% | · | 11% | -2% | -16% | -5%
CN(C)C(=O)C12CCC(C)(c3nc4ccccc4nc31)C2(C)C (stereo unspecified) | -19% | · | 12% | 13% | -4% | -5%
Cc1cc(C)c2c(=O)n(CC(=O)NC3CCCC3)sc2n1 | -21% | -64* | 12% | ? | ? | -3%
N#CC1=C(N)NC(SCc2ccccc2)=C(C#N)C12CCCC2 | -3% | -63* | 2% | -13% | -4% | -18%
O=S(=O)(Nc1nc2ccccc2nc1Nc1cccc(S(=O)(=O)N2CCCCC2)c1)c1ccccc1 | -16% | -16 | ? | ? | 4% | 89µM*
CC(=O)Nc1c(S(=O)(=O)c2ccccc2)c2nc3ccccc3nc2n1Cc1ccccc1 | -13% | 28 | 1% | 22% | 0% | -20%
CC(C)CN=Cc1c(O)c([N+](=O)[O-])cc2oc3c(c12)CCCC3 | ? | ? | -6% | -16% | -7% | ?
CC(NC(=S)NC(=O)c1ccccc1Br)c1ccccc1 (stereo unspecified) | -5% | -56* | 3% | -20% | -18% | -17%
CSc1nc(SCC(N)=O)c2c3c(sc2n1)CN(C)CC3 | -6% | -12 | ? | ? | 50µM* | ?
COc1ccc(S(=O)(=O)NC2CCCCCC2)cc1C(N)=O | 16% | -3 | -15% | 51% | -1% | -19%
CCc1cc(C(=O)OC)c(NC(=O)CSc2nccn2C)s1 | -11% | -14 | 31% | 26% | 0% | 2%
CCc1ccc2c(c1)C(NC(C)=O)C(=O)N2CCN1CCOCC1 (stereo unspecified) | -5% | 2 | 8% | 2.2µM* | ? | ?
O=C(/C=C/c1ccco1)NC(=S)Nc1cc(-c2nc3ccccc3s2)ccc1Cl | -23% | -56* | -3% | ? | 0% | 22µM*
COc1cc(-c2noc(-c3ccc(N(C)C)c([N+](=O)[O-])c3)n2)cc(OC)c1OC | -10% | · | 28µM* | ? | -16% | -18%
SMILES | POLK inh | PI5P4Ka inh | POLB inh | Pol iota inh | FEN1 inhibitor | Pol eta inh
NC(C(=O)N[C@@H]1C(=O)N2C(C(=O)O)=C(Cl)CS[C@H]12)c1ccccc1 (stereo partly specified) | -7%[60.1 µM] | · | 13%[57.1 µM] | 4%[58.9 µM] | · | -1%[57.1 µM]
Cc1ccc2nc(SCC(=O)Nc3ccc4c(c3)OCCO4)nc(=O)n2c1 | -11% | 1 | · | 63% | -1% | -1%
Cc1ccc2c(cnn2C(=O)CCC(=O)NC2CCCCC2)c1 | -8% | -6 | -26% | -7% | -9% | ?
CCn1cc(C(=O)NCc2ccc(Cl)cc2)c(=O)c2cc(S(=O)(=O)N(C)C3CCCCC3)ccc21 | -3% | · | 19% | -3% | ? | -21%
CCOc1cc(C(c2c(C)[nH][nH]c2=O)c2c(C)[nH][nH]c2=O)cc(Cl)c1O | -2% | -15 | 52% | 25µM* | -19% | 10%
COc1ccccc1CNC(=O)C1CCN(S(=O)(=O)c2c(C)noc2/C=C/c2cccs2)CC1 | ? | · | 1% | 89µM* | 89µM* | 0%
CCN1/C(=C/C=C/C=C/c2sc3ccccc3[n+]2CC)Sc2ccccc21 | 32µM* | · | 16µM* | 18µM* | 32µM* | ·
C[N+]1(CC(=O)NNc2c3ccccc3nc3ccccc23)CCOCC1 | · | · | 25µM* | · | · | ·
COc1ccc(N2CCN(C(=O)C3Cc4ccccc4CN3C(=O)c3ccco3)CC2)cc1 (stereo unspecified) | -17% | 3 | · | -1% | -2% | -3%
COc1ccc(/C=N/NC(=O)c2ccc(NC(=O)c3cccc([N+](=O)[O-])c3)cc2)c(C(=O)O)c1OC | 0% | ? | 71µM* | ? | -7% | 79µM*
COC(=O)/C=C1\SC(=Nc2ccc(OC)cc2)NC1=O | -1% | -7 | -10% | 5% | 11% | -15%
CO[C@@]1(NC(=O)CSCC#N)C(=O)N2C(C(=O)O)=C(CSc3nnnn3C)CSC21 (stereo partly specified) | -4%[60.1 µM] | · | · | · | · | ·
Cc1cccn2c(=O)c3cc(C#N)c(=NC(=O)c4ccccc4)n(Cc4ccco4)c3nc12 | ? | -73*! | · | ? | 50µM*! | 25µM*
Clc1ccc(CSc2nnc(-c3cccnc3)n2Cc2ccco2)c(Cl)c1 | -23% | ? | 50µM* | -7% | 0% | ?
Cc1cccc(-n2ccc(=O)c(C(=O)Nc3ccc(S(=O)(=O)Nc4nccs4)cc3)n2)c1 | -16% | ? | 89µM* | -19% | -17% | ?
CCOC(=O)C(=O)Nc1nnc(CCc2ccccc2)s1 | 5% | -66* | 17% | -5% | -7% | 5%
CCCC1Cc2nc(Cl)c(C#N)cc2CO1 (stereo unspecified) | -30% | ? | 45µM* | ? | 3% | ?
COc1ccc(/C=C/C(=O)OCc2cc(=O)n3c(n2)sc2ccccc23)cc1 | -11% | -18 | ? | 71% | 2% | -2%
COc1cccc(N2CCN(C(=O)c3ccc4nc[nH]c4c3)CC2)c1 | -16% | -28 | 29% | ? | -6% | 89µM*
Cc1cc(OC(C)C(=O)NCC2CCC(C(=O)O)CC2)c2c(C)c(Cc3ccccc3)c(=O)oc2c1 (stereo unspecified) | -14% | -7 | -36% | 79µM* | ? | ?
Cc1cccc(N2C(=O)c3ccc(C(=O)Nc4ccccn4)cc3C2=O)c1 | -2% | -3 | 7% | 41% | -3% | -15%
CCOc1cc(/C=C(\CC(=O)O)c2nc3ccccc3s2)ccc1OC | -2% | -4 | -11% | 106% | 2% | -26%

Screening results (PubChem)
